Bioassay records (PubChem)
DUSP3 inh = VHR1 phosphatase inhibitors, primary screen, biochemical, absorbance, uHTS. inhibition, % at 13.3 µM. Dual specificity protein phosphatase 3 (Homo sapiens), P51452. 0.52% of 290,000 active. recombinant VHR phosphatase, pNPP absorbance; in the data active means inhibition above about 50%
Target sequence (P51452 whole entry, looked up): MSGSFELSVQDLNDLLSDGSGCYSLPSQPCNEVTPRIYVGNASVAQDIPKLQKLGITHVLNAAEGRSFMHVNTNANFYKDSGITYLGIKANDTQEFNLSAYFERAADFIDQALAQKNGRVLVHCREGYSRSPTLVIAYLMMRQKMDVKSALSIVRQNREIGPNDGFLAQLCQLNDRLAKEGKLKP
RecA intein inh = Mtb RecA intein splicing inhibitors, primary screen, biochemical, fluorescence, HTS; Protein RecA (Mycobacterium tuberculosis (strain ATCC 25618 / H37Rv)), P9WHJ3; cell-free RecA intein splicing; inhibition, % (concentration not given with the values); 0.75% of 290,000 active; in the data active means inhibition above about 30%;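 further: 0% = vehicle wells and 100% = reference inhibitor control wells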
3CLpro inhibitor = SARS-CoV 3CLpro protease inhibitors, primary screen, biochemical, quenched FRET. recombinant SARS-CoV 3CLpro, quenched FRET peptide cleavage. AID 1706, 2009. 0.14% of 290,000 active. inhibition, % at 6 µM; in the data active means inhibition above about 12%
CCHF vOTU inh-1 = CCHFV vOTU protease inhibitors, primary screen, biochemical, Pep-AMC substrate, fluorescence | Crimean-Congo hemorrhagic fever virus L polyprotein viral ovarian tumor (vOTU) protease … | inhibition, % at 11.5 µM | 0.55% of 370,000 active | AID 651958, 2012; further: 0% = vehicle wells with enzyme and 100% = no enzyme wells
GFP chromophore = counter-screen: blocks GFP chromophore formation, dose response, counter-screen, biochemical, fluorescence, homogeneous. shares compounds with RecA intein inh. 83% of 2,100 active. EC50, µM. cell-free GFP chromophore formation. AID 434968, 2010; call rule not given here
CCHF vOTU inh-2 = CCHFV vOTU protease inhibitors, confirmation, biochemical, Pep-AMC substrate, fluorescence | shares compounds with CCHF vOTU inh-1 | Recombinant CCHFV vOTU | inhibition, % at 11.5 µM | 17% of 1,900 active | AID 686976, 2013
An asterisk follows results filed as active; / = no result given. Hits are enriched below; roughly 1.5% of the tested compounds scored in any of these assays. Unless noted, no stated cut-off is given here; in the data, active means inhibition above about 30%; inactive means the rest.

SMILES	DUSP3 inh	RecA intein inh	3CLpro inhibitor	CCHF vOTU inh-1	GFP chromophore	CCHF vOTU inh-2
Cc1cc(C)cc(N(CC(=O)NC2CCC(C)CC2)S(=O)(=O)c2ccc(C(C)(C)C)cc2)c1 (stereo not given)	/	/	/	2	/	/
CC1=NN(c2ccc(F)cc2)C(=O)C1C(c1cccc(O)c1)c1c(C)[nH]n(-c2ccc(F)cc2)c1=O (stereo not given)	17	97*	4	66*	1.8*	-16
COc1ccc(CNCCC(c2ccc(OC(C)C)cc2)c2ccccc2OC)cc1 (stereo not given)	/	17	1	27	/	/
CCCCCC(=O)N1C[C@@H](n2cc(-c3ccc(F)cc3)nn2)[C@H](O)C[C@@H]1c1ccc(Cl)cc1	/	/	/	34*	/	5
CN(CCO)c1cc(Sc2nc3ccccc3s2)c2nonc2c1[N+](=O)[O-]	29	94*	-1	0	1.4*	/
N=C1CCC(=N)c2c1c(O)c1ccccc1c2O	-1	91*	7	/	28*	/
CC1=NN(c2ccccc2)C(=O)/C1=C/c1cccc(C)c1	4	92*	3	76*	2.3*	-18
COc1ccc(/C=C/C(=O)c2ccccc2)cc1COc1ccc(F)cc1	11	41*	-2	12	>38	/
C[C@@H]1CN([C@H](C)CO)C(=O)c2cc(Br)cnc2O[C@@H]1CN(C)C(=O)c1ccccc1	/	/	/	5	/	/
O=C(CN1C(=O)c2cccc3cccc(c23)C1=O)NCCN1CCOCC1	22	5	4	1	/	/
CN1CCN(C(c2ccccn2)c2cc(Cl)c3cccnc3c2O)CC1 (stereo not given)	13	5	3	7	/	/
Nc1scc2c(C(=O)N/N=C/c3ccc(Cl)cc3)nn(-c3ccccc3)c(=O)c12	6	63*	-1	36*	16*	64*
O=C(N[C@@H](Cc1ccccc1)C(=O)N1CCC2CCN(S(=O)(=O)c3ccccc3)CC21)[C@@H]1CCCN1 (stereo not given in full)	/	/	/	2	/	/
CC1(Oc2ccc(CC#N)cc2)CCN(Cc2ccc(-n3ccnc3)cc2)C1 (stereo not given)	/	/	/	-5	/	/
COc1cc(-n2nc(C)c3c2OC(N)=C(C#N)C3c2ccccc2)c(Cl)c(Br)c1O (stereo not given)	26	72*	-3	9	20*	/
CCOC(=O)c1c(-c2ccccc2)oc2ccc(O)cc12	22	-3	2	-1	/	/
O=c1[nH]c(Nc2ccccc2Cl)cc2ccccc12	/	86*	/	94*	16*	-71
Cc1cc(C)n(C(=O)N(c2ccccc2)c2ccccc2)n1	15	1	-4	6	/	/
CS(=O)(=O)c1ccc(C(=O)OCc2nnc(-c3ccccc3)o2)cc1[N+](=O)[O-]	9	73*	-4	-8	14*	/
O=C(O)C(=Cc1ccc([N+](=O)[O-])cc1)c1cccc(Cl)c1	/	/	/	-8	/	/
O=C1C=C(Nc2ccccc2C(=O)O)c2ccccc2C1=O	17	97*	5	72*	2.5*	95*
CC(=O)Oc1ccc(/C=C2/C(=O)N(c3ccccc3)N=C2C)cc1	4	93*	1	103*	3.5*	-12
Cn1nc(-c2ccccn2)nc2c(=O)n(C)c(=O)nc1-2	/	95*	16*	102*	0.41*	104*
S=c1[nH]nc(-c2ccncc2)n1/N=C/c1cccc(Cl)c1	9	0	-2	-13	/	/
Cn1cnc2ncnn2c1=S	/	/	/	0	/	/
SMILES	DUSP3 inh	RecA intein inh	3CLpro inhibitor	CCHF vOTU inh-1	GFP chromophore	CCHF vOTU inh-2
O=C(O)c1ccc(NC2=C(n3nnc4ccccc43)C(=O)c3ccccc3C2=O)cc1	25	88*	1	87*	5.6*	89*
COc1ccc(CN([C@H](CO)CC(C)C)S(=O)(=O)N(Cc2ccccc2)[C@H](CO)CC(C)C)cc1	/	/	/	34*	/	2
Cc1[nH]n(-c2ccccc2)c(=O)c1C(c1ccc(O)c([N+](=O)[O-])c1)c1c(C)[nH]n(-c2ccccc2)c1=O	/	86*	6	70*	2.3*	-8
COc1ccc(N(C(=O)c2cnccn2)C(C(=O)NC2CCCCC2)c2ccc(Cl)cc2)cc1 (stereo not given)	/	1	0	7	/	/
CCOc1ccc(S(=O)(=O)NC(C)C(=O)NCc2cccnc2)cc1 (stereo not given)	-8	0	-5	2	/	/
COc1ccc(OC)c(-n2c(=S)[nH]c3c(sc(=S)n3-c3ccccc3)c2=O)c1	0	-3	3	-2	/	/
COc1ccc(C(C[N+](=O)[O-])c2c(C)[nH]n(-c3ccccc3)c2=O)cc1 (stereo not given)	/	95*	-2	100*	5.3*	31*
COC(=O)C[C@]1(C(=O)OC)CN(C#N)N(c2ccc(Cl)cc2)C12c1ccccc1-c1ccccc12	27	74*	7	23	4.7*	/
O=C1c2ccccc2C(=O)C12OC2c1cccc2ccccc12 (stereo not given)	18	7	-1	87*	/	48*
OC(c1ccccc1)(c1ccccc1)C1CCN(CCCNc2ccc(Cl)cc2Cl)CC1	/	/	/	5	/	/
N#C/C(=C\c1cccc(O)c1)c1nc2ccccc2o1	0	69*	-4	6	21*	/
CCOc1ccc(NC(=O)c2ccc3c(c2)CCN3S(C)(=O)=O)cc1	-16	/	-6	6	/	/
CCOC(=O)CSC1=NC(=O)CS1	15	/	5	-1	/	/
CCN(CC)S(=O)(=O)N1CCC(C(=O)NCc2ccco2)CC1	-6	0	-3	-1	/	/
Nc1c(N2CCOCC2)cc(Cl)c2nonc12	-1	0	-7	-2	/	/
CCCCCC(=O)N1C[C@H](O)[C@@H](n2cc(-c3ccc(F)cc3)nn2)C[C@@H]1c1ccc(Cl)cc1	/	/	/	5	/	/
CSc1nc(N)c(C(=O)Nc2ccc([N+](=O)[O-])cc2)s1	6	3	5	27	/	/
O=C1C=C(Nc2ccccc2)c2ccccc2C1=O	11	70*	2	55*	0.85*	73*
C/C(CC(=O)Nc1ccccn1)=N\NC(=O)C(=O)Nc1ccccc1C	6	29	3	-7	/	/
COc1cc(/C=C2/C(=O)N(c3cccc(Br)c3)N=C2C)cc(OC)c1O	63	87*	5	92*	4.3*	-26
CCCCCCCCN1C(=O)[C@H](CC(=O)NCc2ccc(OC)c(OC)c2)C[C@@]2(C(=O)OCC)CCCC=C12	/	/	/	39*	/	16
COc1ccc2ccc(O)c(CN(C)CC(=O)Nc3ccccc3C(F)(F)F)c2c1	-25	-4	-1	-15	/	/
Cc1ccccc1NC(=O)CCS(=O)(=O)c1ccc(Br)cc1	-20	-3	0	-12	/	/
